Compound activity: PubChem, several laboratories
Rows were chosen to be rich in hits. Some 1.6% of all compounds tested hit in one or more screens of this group.
GRK2 inh – compounds blocking aptamer binding on GRK2 – biochemical, human GRK2, bead flow cytometry, HTS, primary screen; Beta-adrenergic receptor kinase 1 (Homo sapiens), P25098; FAM-aptamer displacement from GRK2; inhibition of aptamer binding, % at 10 µM; 330,000 compounds, 0.59% hits;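 active = inhibition of aptamer binding above 40%, roughly 3 SD of noise, on plates passing a quality check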;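 note: median bead fluorescence of bound FAM aptamer so fluorescent compounds give negative values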
Target sequence (P25098 whole entry, looked up): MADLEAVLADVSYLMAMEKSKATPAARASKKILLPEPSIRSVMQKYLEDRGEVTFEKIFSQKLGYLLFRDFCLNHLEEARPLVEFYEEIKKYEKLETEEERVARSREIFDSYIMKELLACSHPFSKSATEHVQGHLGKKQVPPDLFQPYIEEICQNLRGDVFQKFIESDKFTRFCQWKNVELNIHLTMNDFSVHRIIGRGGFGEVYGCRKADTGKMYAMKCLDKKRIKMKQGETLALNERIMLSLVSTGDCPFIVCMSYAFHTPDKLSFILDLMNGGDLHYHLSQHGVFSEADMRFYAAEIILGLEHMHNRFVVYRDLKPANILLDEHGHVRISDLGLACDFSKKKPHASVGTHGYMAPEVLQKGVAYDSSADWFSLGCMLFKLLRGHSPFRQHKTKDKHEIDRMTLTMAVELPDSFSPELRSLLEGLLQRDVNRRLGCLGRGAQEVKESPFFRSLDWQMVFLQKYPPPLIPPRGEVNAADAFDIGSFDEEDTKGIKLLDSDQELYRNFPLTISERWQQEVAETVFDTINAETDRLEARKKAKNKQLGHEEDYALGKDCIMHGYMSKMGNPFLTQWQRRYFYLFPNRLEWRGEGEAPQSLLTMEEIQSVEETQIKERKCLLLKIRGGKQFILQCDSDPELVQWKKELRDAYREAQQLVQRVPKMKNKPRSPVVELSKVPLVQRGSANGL
CR mimetic SO – reduction of superoxide in aged yeast, primary screen, HTS | 330,000 compounds, 0.18% hits | S. cerevisiae aged cells, superoxide DHE fluorescence; active compounds read low | superoxide response (% of plate mean), % at 10 µM;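 active = superoxide response under a set limit, about three screen SD below normal, cut at about 65% in these data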;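 note: yeast aged for seven days with compound at 30 °C before DHE staining; 100% = average MFI of all compound-treated wells on the plate with controls excluded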
ATG4B inhibitor – ATG4B protease inhibitors, primary screen, biochemical, fluorescence, uHTS | Cysteine protease ATG4B (Homo sapiens), Q9Y4P1 | ATG4B cleavage of LC3-PLA2, NBD-HPC fluorescence, 1 h | inhibition, % at 8.33 µM | 340,000 compounds, 0.51% hits; in the data active = inhibition above about 40%
Efflux pump mplx – inhibitors of Candida efflux pumps in yeast, primary screen, S. cerevisiae, Nile Red, multiplex; inhibition, % at 10 µM; 330,000 compounds, 0.44% hits; S. cerevisiae Candida pump triplex;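 active = plate passing quality check with inhibition over a set limit, or well fluorescence over plate mean plus 4 SD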;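 note: Nile Red retained in pooled yeast measured as flow cytometry median fluorescence; 0% = buffer negative control and 100% = Enniatin B positive control; higher means more Nile Red kept so more efflux inhibition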
GRK2 inh confirm – GRK2 aptamer-displacing inhibitors, retest, confirmation, biochemical, cherry pick 1, bead flow cytometry; shares compounds with GRK2 inh; 2,000 compounds, 4% hits; bead-bound GRK2, FAM-aptamer displacement; aptamer displacement, % at 10 µM;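 active = aptamer displacement above 40%, near three times the noise of non-fluorescent compounds, on plates passing quality checks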;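 note: negative values mostly reflect intrinsic compound fluorescence rather than true enhancement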
FAM quench CP1 – aptamer fluorescence quenching in GRK2 counter-screen; 2,000 tested, under 10 active; shares compounds with GRK2 inh; Carboxyfluorescein RNA aptamer on beads, flow cytometry quenching; active compounds read low; fluorescence response (% of DMSO), % at 10 µM; AID 504580;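 active = compounds that quench the bead-bound fluorescent RNA probe, cutting fluorescence to under half of the solvent control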;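 note: counterscreen run without GRK2 so only probe quenching by compound is measured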
GRK2 CP2 – GRK2 aptamer-displacing inhibitors, hit retest, confirmation, biochemical, cherry pick 2, bead flow cytometry; shares compounds with GRK2 inh; bead-bound GRK2, FAM-aptamer displacement; inhibition of aptamer binding, % at 10 µM; 360 tested, under 10 active;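 active = inhibition of aptamer binding above 40%, about triple the noise seen with nonglowing compounds, on plates passing quality control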;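 note: negative values mostly come from compounds that fluoresce themselves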
FAM quench SP – quenches fluorescent RNA aptamer, GRK2 hit artifact | AID 588494 | 360 tested, under 10 active | fluorescence response vs DMSO, % at 10 µM | shares compounds with GRK2 inh | carboxyfluorescein RNA aptamer beads, flow cytometry quenching; active compounds read low;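 active = response vs DMSO under 50%, meaning signal dropped by over half, treated as fluorescence quencher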;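 note: labelled aptamer on streptavidin beads without GRK2 as a quench counter-screen; 100% = bead fluorescence of DMSO wells and lower means quenching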
An asterisk follows results filed as active; . = no result given.

SMILES	GRK2 inh	CR mimetic SO	ATG4B inhibitor	Efflux pump mplx	GRK2 inh confirm	FAM quench CP1	others
Cn1cnnc1SCC(=O)Nc1ccccc1Oc1ccccc1	50*	101	-12	0	1	94
CC(=O)Nc1ccc(C(=O)OCc2ccc(F)cc2)cc1	0	105	3	0	.	.
CCOC(=O)c1cnc2c(C#N)c(C)nn2c1C	47*	96	2	0	-4	100
Cc1ccccc1N1C(=O)C2CCCN2C1=S (configuration not stated)	0	107	0	0	.	.
Cc1ccc2occ(/C=N/NC(=O)[C@@H](N)Cc3ccccc3)c(=O)c2c1	5	109	10	0	.	.
Cc1ccc(C(=O)CCC(=O)Nc2ccccc2C)c(C)c1	3	94	5	0	.	.
CCOc1c2c(nc3ccc(Cl)cc13)CCC2	2	92	-7	0	.	.	GRK2 CP2=18;FAM quench SP=104
O=C(O)c1cccc(NN=C2c3ccccc3-c3ccccc32)c1	.	.	13	.	.	.
NC(=O)c1ccc(Nc2nnc(-c3ccc(O)cc3)c3ccccc23)cc1	2	111	-3	0	.	.
COCCn1nnnc1C(c1ccccn1)N1CCN(c2cc(Cl)ccc2C)CC1 (configuration not stated)	97*	89	-13	0	-1	102
Cc1cc(C)nc(NS(=O)(=O)c2ccc(NC(=O)Cc3ccccc3F)cc2)n1	0	102	-5	0	.	.
COc1ccc(C(=O)Nc2cccc(-c3ccc(N4CCOCC4)nn3)c2)cc1	1	105	-9	0	4	102
O=C(O)c1ccc(/C=C2\SC(=S)N(NC(=O)c3ccccc3[N+](=O)[O-])C2=O)cc1	47*	99	3	0	1	101
Cc1cc(C)c2c(c1)NC(C(=O)O)C1CC=CC21 (configuration not stated)	93*	94	23	0	14	101
CC1Sc2ccc(S(=O)(=O)CCC(=O)NCc3ccccc3)cc2NC1=O (configuration not stated)	35	103	-11	0	.	.	GRK2 CP2=-12;FAM quench SP=101
COc1ccc(C)cc1NC(=O)CSc1ccc(-c2sc(C)nc2C)nn1	5	89	2	0	.	.
CC1(C(=O)OCC(=O)Nc2ccc3ccccc3c2)CC1(Cl)Cl (configuration not stated)	1	114	4	0	.	.
CCOC(=O)C1=C(C)Nc2nc(SCc3cccnc3)nn2C1c1ccc(OC)cc1 (configuration not stated)	55*	105	-7	0	2	100
O=C(O)c1cccc(Br)c1	.	.	-9	.	.	.
Cc1cc(C(F)(F)F)nc(SCC(=O)NC2CC3CCC2C3)n1 (configuration not stated)	53*	99	-17	0	-2	98
CCCn1c(=N)c(C(=O)NCc2ccc3c(c2)OCO3)cc2c(=O)n3cccc(C)c3nc21	78*	107	5	0	-2	93
CC(=O)n1c(=O)c2ccccc2c(=O)n1-c1ccccc1	23	105	7	0	-29	213
COc1ccc(CC(=O)NC2CC(C)(C)NC(C)(C)C2)cc1	42*	119	-12	0	0	99
O=C1c2cccnc2C(=O)N1Cc1ccc(S(=O)(=O)N2CCOc3ccc(Cl)cc32)cc1	1	96	-6	0	.	.
CCC1=C(OC(=O)N(CC)CC)N2C(=O)OC(=NCCc3c[nH]c4ccccc34)[C@]2(Cc2ccccc2)[C@H]2C1=CC[C@H]1C(=O)N(c3ccccc3)C(=O)[C@H]12	0	95	6	0	.	.
SMILES	GRK2 inh	CR mimetic SO	ATG4B inhibitor	Efflux pump mplx	GRK2 inh confirm	FAM quench CP1	others
COc1ccc(C)cc1NC(=O)CSc1nnc(-c2ccco2)n1Cc1ccco1	0	98	0	0	.	.
Oc1ccc(/C=C/c2ccc3cccc(O)c3n2)cc1Br	47*	106	-5	0	-1	96
Cc1ccc2cc(C3C(C#N)=C(N)Oc4c3ccc3cccnc43)c(=O)[nH]c2c1 (configuration not stated)	97*	142	17	0	-3	110
COc1ccc(CCC(=O)OCC(=O)c2cccc(OC)c2)cc1	0	102	-2	0	.	.
COc1cccc(NC(=O)C2(S(=O)(=O)c3ccc(Cl)cc3)CC2)c1	4	101	6	0	.	.	GRK2 CP2=-14;FAM quench SP=101
COCCNC(=O)CSc1nc2scc(-c3ccccc3)c2c(=O)[nH]1	0	115	-2	0	.	.
O=S(=O)(c1cccs1)N1CN(Cc2ccc(Cl)cc2)c2nc3ccccc3nc21	0	102	-11	0	.	.
O=C(Nc1cccc([N+](=O)[O-])c1)c1cccc(C(=O)Nc2cccc([N+](=O)[O-])c2)c1	67*	104	-3	-1	27	101
COc1ccc(S(=O)(=O)NNC(=O)C2COc3ccccc3O2)cc1[N+](=O)[O-] (configuration not stated)	3	103	-9	0	.	.
COc1cc(S(=O)(=O)N2CCOCC2)cc(C(=O)OCC(=O)NCc2ccco2)c1OC	2	87	7	0	.	.
O=C(Nc1cccc(NC(=O)c2ccc(-c3ccc(Br)cc3)o2)c1)c1ccccc1	90*	114	10	0	-1	93
CCOC(=O)Nc1ccc2c(c1)nc(CN1CCN(C(C)=O)CC1)n2C	68*	105	0	0	0	104
COc1ccccc1CNC(=O)C(=O)NCC1OCCN1S(=O)(=O)c1ccc2c(c1)OCCO2 (configuration not stated)	41*	92	-27	0	-2	100
CCNc1oc(-c2ccccc2F)nc1S(=O)(=O)c1ccccc1	0	112	-1	0	.	.
CC(=O)C1=C(C)NC(=O)CC1c1ccccc1Cl (configuration not stated)	48*	112	-3	0	-6	127
CC1(C)CC(NS(=O)(=O)c2ccc3ccccc3c2)CC(C)(C)N1	0	98	2	0	.	.
COc1cccc(C2C3=C(N=c4s/c(=C\c5cccc(O)c5)c(=O)n42)c2ccccc2CC3)c1OC (configuration not stated)	1	108	-7	0	.	.
O=C1C=C(O)CC(c2ccco2)C1 (configuration not stated)	91*	88	-9	0	6	102
CCOC(=O)c1ccc(S(=O)(=O)NNC(=O)COc2cccc(C)c2)cc1	0	111	-5	0	.	.
CCOC(=O)Cn1cnc(C)c1	.	.	-5	.	.	.
